Measured values: PubChem BioAssay AID1159580 (chemical genetic matrix, 2015)
Several values for one entry are separate records, joined by “and”; a condition that tells them apart may be missing. Equal values may be shown once. Hit rate of the full screen: of about 5,500 compounds, about 2,000 (36%) were called active. Not shown: some 18% with an inconclusive outcome. Rule as the data show it: active = normalized growth mostly below about 0.91 (no sharp cut-off); inconclusive = no clear call, values can overlap the other calls; inactive = mostly above about 0.92. Some of the results follow.

Assay: chemical genetic growth profiling, strain panel (AID 1159580);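 also: tested at 20 µM; growth read once vehicle control cultures reached saturation at 30 °C; 1 = growth at the plate median or of vehicle wells; lower values mean less growth of the strain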
Details: S. cerevisiae deletion strains, growth OD

Measured: normalized growth

NCCCC[C@H](N[C@@H](CCc1ccccc1)C(=O)O)C(=O)N1CCC[C@H]1C(=O)O
inactive: locus YAL021C, strain ccr4, stronger effect = lower value 1.01 | locus YAL026C, strain drs2, stronger effect = lower value 1.02 | locus YAL030W, strain snc1, stronger effect = lower value 0.978 | locus YBL061C, strain skt5, stronger effect = lower value 1.01 | locus YBR009C, strain hhf1, stronger effect = lower value 0.98 | locus YBR021W, strain FUR4, stronger effect = lower value 1.01 | locus YBR023C, strain chs3, stronger effect = lower value 0.998 | locus YBR171W, strain sec66, stronger effect = lower value 1.02 | locus YBR229C, strain ROT2, stronger effect = lower value 0.962 | locus YBR231C, strain swc5, stronger effect = lower value 1.01 | locus YBR279W, strain paf1, stronger effect = lower value 0.998 | locus YCL011C, strain gbp2, stronger effect = lower value 0.997 | locus YCL016C, strain dcc1, stronger effect = lower value 0.99 | locus YCL029C, strain bik1, stronger effect = lower value 0.992 | locus YCL069W, strain vba3, stronger effect = lower value 1.03 | locus YCR088W, strain abp1, stronger effect = lower value 1.03 | locus YDL005C, strain med2, stronger effect = lower value 1.03 | locus YDL035C, strain GPR1, stronger effect = lower value 0.995 | locus YDL040C, strain nat1, stronger effect = lower value 0.998 | locus YDL074C, strain BRE1, stronger effect = lower value 0.932 | locus YDL101C, strain DUN1, stronger effect = lower value 0.982 | locus YDL134C, strain PPH21, stronger effect = lower value 1 | locus YDL185W, strain tfp1, stronger effect = lower value 0.989 | locus YDL192W, strain arf1, stronger effect = lower value 0.992 | locus YDR001C, strain nth1, stronger effect = lower value 1.01 | locus YDR069C, strain doa4, stronger effect = lower value 0.935 | locus YDR101C, strain arx1, stronger effect = lower value 0.995 | locus YDR137W, strain rgp1, stronger effect = lower value 0.994 | locus YDR150W, strain NUM1, stronger effect = lower value 0.99 | locus YDR159W, strain sac3, stronger effect = lower value 0.923 | locus YDR162C, strain NBP2, stronger effect = lower value 0.994 | locus YDR195W, strain ref2 0.987 | locus YDR297W, strain sur2, stronger effect = lower value 0.979 | locus YDR318W, strain mcm21, stronger effect = lower value 1 | locus YDR334W, strain swr1, stronger effect = lower value 1.01 | locus YDR335W, strain msn5, stronger effect = lower value 0.972 | locus YDR388W, stronger effect = lower value 0.993 | locus YDR392W, strain spt3, stronger effect = lower value 1.01 | locus YDR502C, strain sam2, stronger effect = lower value 0.999 | locus YEL003W, strain gim4, stronger effect = lower value 1.02 | locus YEL037C, strain rad23, stronger effect = lower value 1.01 | locus YEL061C, strain CIN8 (second series), stronger effect = lower value 1.02 | locus YEL061C, strain CIN8, stronger effect = lower value 0.978 | locus YER015W, strain faa2, stronger effect = lower value 1 | locus YER016W, strain bim1, stronger effect = lower value 0.997 | locus YER110C, stronger effect = lower value 0.989 | locus YER111C, strain swi4, stronger effect = lower value 1.02 | locus YER155C, strain BEM2 (second series), stronger effect = lower value 0.994 | locus YER155C, strain BEM2, stronger effect = lower value 0.996 | locus YER167W, strain BCK2, stronger effect = lower value 0.989 | locus YFR010W, strain ubp6, stronger effect = lower value 1.01 | locus YGL078C, strain dbp3, stronger effect = lower value 1 | locus YGL086W, strain mad1, stronger effect = lower value 0.982 | locus YGL167C, strain pmr1, stronger effect = lower value 1.01 | locus YGL173C, strain kem1, stronger effect = lower value 1.04 | locus YGL227W, strain vid30, stronger effect = lower value 1.01 | locus YGL240W, strain doc1, stronger effect = lower value 0.92 | locus YGL248W, strain PDE1, stronger effect = lower value 0.966 | locus YGL253W, strain hxk2, stronger effect = lower value 0.971 | locus YGR135W, strain pre9, stronger effect = lower value 1.01 | locus YGR252W, strain gcn5, stronger effect = lower value 1.02 | locus YHR013C, strain ard1, stronger effect = lower value 1.01 | locus YHR027C, strain rpn1, stronger effect = lower value 0.985 | locus YHR030C, strain SLT2, stronger effect = lower value 0.996 and 1.03 | locus YHR079C, strain IRE1 (second series), stronger effect = lower value 0.999 | locus YHR079C, strain IRE1, stronger effect = lower value 1.05 | locus YHR094C, strain hxt1, stronger effect = lower value 0.995 | locus YHR129C, strain ARP1, stronger effect = lower value 0.997 | locus YHR142W, strain chs7, stronger effect = lower value 1.03 | locus YHR200W, strain rpn10, stronger effect = lower value 1 | locus YIL066C, strain RNR3, stronger effect = lower value 0.973 | locus YIL073C, strain SPO22, stronger effect = lower value 1.06 | locus YIL125W, strain kgd1, stronger effect = lower value 0.993 | locus YIR030C, strain dcg1, stronger effect = lower value 0.993 | locus YJL092W, strain hpr5, stronger effect = lower value 1.02 | locus YJL095W, strain BCK1 (second series), stronger effect = lower value 0.972 | locus YJL095W, strain BCK1, stronger effect = lower value 0.968 and 1.01 | locus YJL115W, strain asf1, stronger effect = lower value 1.01 | locus YJL129C, strain trk1, stronger effect = lower value 1.04 | locus YJL134W, strain LCB3, stronger effect = lower value 0.994 | locus YJL154C, strain vps35, stronger effect = lower value 1.03 | locus YJL164C, strain tpk1, stronger effect = lower value 1.02 | locus YJL166W, strain qcr8, stronger effect = lower value 0.989 | locus YJL168C, strain set2, stronger effect = lower value 0.995 | locus YJL187C, strain SWE1 (second series), stronger effect = lower value 0.971 | locus YJR043C, strain POL32, stronger effect = lower value 0.986 | locus YJR066W, strain TOR1, stronger effect = lower value 0.969 | locus YJR075W, strain HOC1, stronger effect = lower value 0.979
